# Hits are enriched below; roughly 0.3% of the tested compounds scored in any of these assays.
# p53 reactivation = mutant p53 re-activation in reporter cells; H1299 p53-A138V BP100-luciferase reporter, luminescence, 24 h; Potency, µM (series often up to 92.2 µM), most hits filed as activators; hit rate 0.063% among 320,000; note: nearly all actives have a fitted effect of over 45% in size
#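 p53-null H1299 cells stably carrying temperature-sensitive p53-A138V and a BP100-luciferase reporter were pinned with compounds (4-point, 1:5 series) and held 24 hrs at 37 deg C. Luminescence was read 10 min after detection reagent.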
# AT treatment = candidate therapy for ataxia-telangiectasia; F2112 A-T fibroblasts, KAP-1 phosphorylation AlphaLISA; neocarzinostatin DNA damage 30 min before lysis; hit rate 0.19% among 320,000; Potency, µM (doses to about 57.5 µM), most hits filed as activators; note: nearly all actives have a fitted effect of over 45% in size
#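 hTERT-immortalized A-T patient fibroblasts (F2112), 500 cells/well in OPTI-MEM, 1% FBS, got compounds for 60 min, then NCS for 30 min at 37C. Lysates were then assayed for phospho-KAP-1 by AlphaLISA (anti-pKAP1 donor, anti-KAP1 acceptor beads), 6 hr at 25C.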
# N370S GC = N370S glucocerebrosidase modulation, Gaucher chaperone candidate | P04062 | N370S GC spleen homogenate, 4MU-glucoside fluorescence | Potency, µM (titrated, usually from 59.4 µM), hits mostly inhibitors | hit rate 0.092% among 330,000
# S-ASM inh = blocks human secretory acid sphingomyelinase. placental ASM, HMU-PC fluorogenic substrate, 60 min. hit rate 0.006% among 340,000. Potency, µM (highest dose often 57.5 µM), most hits filed as inhibitors
# Target sequence (P17405 47-631 limits assumed): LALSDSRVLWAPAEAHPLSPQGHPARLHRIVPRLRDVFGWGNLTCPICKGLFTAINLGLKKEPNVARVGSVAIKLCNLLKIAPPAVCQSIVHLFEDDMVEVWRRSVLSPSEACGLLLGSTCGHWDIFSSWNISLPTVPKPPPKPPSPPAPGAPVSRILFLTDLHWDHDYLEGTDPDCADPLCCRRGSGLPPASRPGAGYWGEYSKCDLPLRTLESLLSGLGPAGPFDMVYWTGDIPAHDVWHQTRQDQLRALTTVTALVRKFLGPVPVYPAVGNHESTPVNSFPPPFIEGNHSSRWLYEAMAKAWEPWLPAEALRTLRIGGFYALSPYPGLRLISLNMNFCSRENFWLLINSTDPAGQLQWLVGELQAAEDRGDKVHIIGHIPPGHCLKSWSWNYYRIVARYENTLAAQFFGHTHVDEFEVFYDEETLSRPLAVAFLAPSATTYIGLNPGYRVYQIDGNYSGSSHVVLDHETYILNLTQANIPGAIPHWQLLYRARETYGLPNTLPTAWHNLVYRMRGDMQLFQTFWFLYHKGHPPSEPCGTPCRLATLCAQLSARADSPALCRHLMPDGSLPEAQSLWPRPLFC
#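 qHTS format. ASM enzyme prepared from human placenta hydrolyses the fluorogenic substrate HMU-PC0 (9 uM final) over 60 min at 37 °C after a 10 min compound preincubation.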
# Hits are given with their value; n = inactive; u = inconclusive; x = no result shown; [ ] = another dose, or the depositor's remark. Calls come from the whole dose curve; as a rule, active = well fitted curve in the direction sought with a large enough effect; inconclusive = small, poorly fitted or top-dose-only effect, or another doubt; inactive = no such curve, though single readings can be large; an effect the other way counts as inactive or inconclusive.
SMILES,p53 reactivation,AT treatment,N370S GC,S-ASM inh
O=C(NCCCCCCNC(=O)ON=C1CCCCC1)ON=C1CCCCC1,x,x,n,x
CC1(C)N=C(N)N=C(N)N1c1ccccc1,n,n,x,n
Cc1cc(/C=C2/C(=O)NN(c3ccccc3)C2=O)c(C)n1-c1ccc(O)cc1,n,n,8.9µM,n
C=CC[C@@H]1/C=C(\C)C[C@H](C)C[C@H](OC)[C@H]2O[C@@](O)(C(=O)C(=O)N3CCCC[C@H]3C(=O)O[C@H](/C(C)=C/[C@@H]3CC[C@@H](O)[C@H](OC)C3)[C@H](C)[C@@H](O)CC1=O)[C@H](C)C[C@@H]2OC,x,x,n,x
CCOc1ccc(N(CC(=O)Nc2ccc(C)cc2)S(=O)(=O)c2c(C)[nH]c(=O)[nH]c2=O)cc1,n,n,2.8µM,n
O=C(Nc1ccc(S(=O)(=O)Nc2ncccn2)cc1)c1ccc(F)c(S(=O)(=O)N2CCOCC2)c1,n,28µM,n,n
CCC(=O)Nc1nc(C)c(-c2csc(Nc3cccc(O)c3)n2)s1,28µM,n,n,n
C=CCN1c2ccccc2[C@]23C[C@@H](C(=O)OC)N(C(C)=O)C2=NC(C(=O)OC)=C(C(=O)OC)[C@H]13,n,13µM,n[12.8 µM],n
CN(C)/[N+]([O-])=N/Oc1cc(ON=[N+]([O-])N2CCN(c3ncccn3)CC2)c([N+](=O)[O-])cc1[N+](=O)[O-],x,x,n,x
CCCCc1cc2c(cn1)=C(OC(=O)c1ccc(Cl)nc1)C(C)(OC(=O)CC)C(=O)C=2 (centres undefined),x,x,n[12.8 µM],x
COC1=C(N)C(=O)c2nc(-c3nc(C(=O)O)c(C)c(-c4ccc(OC)c(OC)c4O)c3N)ccc2C1=O,n,0.71µM,n,n
COc1cccc(C(c2c(NC(=O)c3ccccc3)sc(C)c2C)N2CCN(C)CC2)c1 (centres undefined),n,n,16µM,n
COc1ccc(-c2cn3ccc4ccccc4c3n2)cc1,28µM,x,n,n
COc1ccc([C@H]2OCC3C2CO[C@@H]3c2ccc(OC)c(OC)c2)cc1OC (some centres undefined),x,x,n,x
Cc1noc(/C=C/N(C)C)c1S(=O)(=O)N(C)Cc1ccc(F)cc1,n,32µM,n,n
CCOc1ccc(NC(=O)CN(c2ccc(OCC)cc2)S(=O)(=O)c2c(C)[nH]c(=O)[nH]c2=O)cc1,n,n,6.3µM,n
CC(=O)c1sc2nc(C)c3c(c2c1N)CCCC3,n,35µM,n,n
COCCCNC(=O)CN1C(=O)/C(=C/c2ccccc2)Sc2ccccc21,n,40µM,n,n
CC(C)[C@H](O)CC[C@@H](C)C1CC[C@H]2C3CC=C4C[C@@H](O)CC[C@]4(C)C3CC[C@]12C (some centres undefined),x,x,n,x
C/C=C\C=C/C(=O)Nc1cccc(C2=NOC3(C2)C[C@@H](C(N)=O)N(C(=O)COc2ccc(Cl)cc2)C3)c1 (some centres undefined),n,3.2µM,n,n
Brc1ccc(C2=N[C@@H](Cc3ccccc3)CO2)cc1,x,x,n,x
CC#CCN1c2ccccc2[C@]23C[C@@H](C(=O)OC)N(S(=O)(=O)c4ccc(C#N)cc4)C2=NC(C(=O)OC)=C(C(=O)OC)[C@H]13,x,x,n[12.8 µM],x
CC[C@H](C)C(=O)O[C@@H]1C[C@H](C)C=C2C=C[C@H](C)[C@@H](CC[C@H]3C[C@@H](O)CC(=O)O3)[C@H]21,x,x,n,x
CCN1CCN(C2=C(Cl)C(=O)N(Cc3ccccc3)C2=O)CC1,n,n,n,n
CC1Sc2ccc(S(=O)(=O)CCC(=O)Nc3ccc(C(C)C)cc3)cc2NC1=O (centres undefined),u,n,6.3µM,n
SMILES,p53 reactivation,AT treatment,N370S GC,S-ASM inh
C=CCc1c(C)nc(SC)nc1Nc1ccccc1,n,n,n,n
Cc1ccccc1OCC1CO1 (centres undefined),x,x,n,x
c1ccc2c(c1)OCCOCCOCCOCCO2,x,x,n,x
CCO[C@@H]1OC(C(=O)N2CCN(C)CC2)=C[C@H](c2csc3ccccc23)[C@H]1CCCO,n,n,n,n
C=CCc1c(C)nc(-c2ccccc2)nc1Nc1ccc(O)cc1,n,n,14µM,n
COc1ccc(-n2cc(-c3ccccc3)[n+]3c2CCCCC3)cc1,n,n,n,n
COc1ccc(CN=C2Nc3ccccc3CS2)cc1,10µM,n,n,n
CCOc1ccc(CCN2C(=O)C(=O)N([C@H](CCCN(C)Cc3ccccc3)CNCc3ccccc3)C[C@@H]2C(C)C)cc1,n,40µM,n,x
CCN(C/C=C/C#CC(C)(C)C)Cc1cccc(OCc2cc(-c3ccsc3)cs2)c1,x,x,n,x
CC1CCC(O)C/C1=C\C=C1/CCCC2(C)C1CCC2C(C)/C=C/C(C)C(C)C (centres undefined),x,x,n,x
CCCOc1ccc(C(=O)CCC(=O)OCC(=O)Nc2ccc(OCC)cc2)cc1,n,14µM,n,x

# From PubChem BioAssay
